27 compounds from PubChem BioAssay (NCATS) can be followed below.

One test deals with CRL-7250. Nature of the test: Cytotoxic Profiling of Annotated Libraries Using Quantitative High-Throughput Screening (AID 1296008). Further: nearly all actives have a fitted effect of over 60% in size. To be noted: Five cell lines viability, CellTiter-Glo ATP luminescence, 48-72 h; max response: stronger effect = lower value. A digest of the protocol:
(§1)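 Compounds were pin-transferred onto cells and incubated 48 or 72 hr at 37 degree Celsius, 95% humidity. CellTiter-Glo was added, plates sat 10 min at room temperature, then ATP-coupled luminescence was imaged as the viability read-out.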
Background: ATP-based viability assays read luminescence as a measure of living cells.

The subject of a further test is HEK293. Described as above. To be noted: Five cell lines viability, CellTiter-Glo ATP luminescence, 48-72 h; max response: stronger effect = lower value. A digest of the protocol:
as §1

Inconclusive results are not listed. Unmarked numbers belong to inactive results. Activity calls are given as the source filed them. The call rests on the fitted dose curve; in most records, active means well fitted inhibition curve with a large enough effect; inconclusive means small, poorly fitted or top-dose-only effect; inactive means flat fitted curve, though single readings scatter.
On the % scale 0 is the no-effect control and ±100 the full control effect; potency means the concentration at half of the fitted maximal effect.

For `O=C(NOCC(O)CO)c1ccc(F)c(F)c1Nc1ccc(I)cc1F` (centres undefined), the Potency with CRL-7250 was 4610 nM (active). The max response with HEK293 was 2.15%.
Consider `CC(=O)/C=C/[C@H]1[C@](C)(O)[C@@H](O)[C@H](OC(C)=O)C2C(C)(C)CCC[C@@]21C` (some centres undefined), for which the max response with CRL-7250 is 4.5%; with HEK293, -3.84%.
As for `CC(C)C[C@H](CC(=O)NO)C(=O)N[C@H](C(=O)N[C@@H](C)C(=O)NCCN)C(C)(C)C`, the outcome in the test on CRL-7250 was inactive. Moreover, the max response in the test on HEK293 is -1.44%.
Regarding `COC(=O)CCSCc1ccc(-c2onc(C)c2NC(=O)OC(C)c2ccccc2Cl)cc1` (centres undefined), the max response is -4.23% with CRL-7250 and -7.48% in the test with HEK293.
Take `C=C(C(=O)O)[C@H]1C[C@]2(C)[C@@H](O)CC[C@]23O[C@H]1C[C@@H]3C`: the max response with CRL-7250 is -8.76%; with HEK293, -6.98%.
`C=C1CCC2C(C)(C(=O)OC)CCCC2(C)C1CCC(C)CC(=O)O` (centres undefined): the compound was called inactive in the test on CRL-7250. Moreover, the max response in the test with HEK293 is -9.98%.
Take `CCC(C)C(=O)O[C@H]1CCC=C2C=C[C@H](C)[C@H](CC[C@@H](O)C[C@@H](O)CC(=O)O)[C@H]21` (some centres undefined): in the test with CRL-7250, the Potency is 7960 nM (active). The max response in the test on HEK293 is 0.832%.
`CC1OC(OC2C(O)C(OC3CCC4(C)C(CCC5(C)C4CC=C4C6CC(C)(COC7OC(CO)C(O)C(O)C7O)CC(O)C6(C)CCC45C)C3(C)C)OC(C(=O)O)C2O)C(O)C(O)C1OC1OCC(O)C(O)C1O` (centres undefined): the max response in the test on CRL-7250 is 3.82%; in the test with HEK293, -5.93%.
On to `COc1ccc(-n2[nH]c(=O)c3[nH]c4cc(Cl)ccc4c(=O)c3c2=O)c(C)c1`, for which the max response with CRL-7250 was 1.23%. Moreover, in the test on HEK293, the compound was classed as inactive.
Consider `CC1(C(=O)O)CCCC2(C)C3=CCC4CC3(CCC12)CC4CO` (centres undefined), for which the max response with CRL-7250 was -23%; in the test on HEK293, -3.78%.
For the compound `COc1cc(N2CCOCC2)ccc1Nc1ncc(Cl)c(Nc2ccccc2NS(C)(=O)=O)n1`, the max response with CRL-7250 was -96.5%. In addition, in the test with HEK293, the Potency is 1840 nM (active).
Take `CSc1ccc(C(=O)N[C@@H]2CCCC[C@@H]2NC(=O)CNC(=O)c2cc(C(F)(F)F)ccc2NC(=O)NC(C)C)cc1`: the figures for the max response in the test with CRL-7250 and in the test on HEK293 were -1.98% and -11.3%, respectively.
For the compound `COc1cc2c(cc1O)CC[C@H]1[C@@H]2CC[C@]2(C)[C@H](O)CC[C@@H]12`, the values for the Potency in the test on CRL-7250 and in the test with HEK293 were 14600 nM (active) and 1030 nM (active), respectively.
Regarding `CC1=C(C)C(=O)OC(C(C)C2CCC3C4C5OC5C5(O)CC(OC6OC(CO)C(OC7OC(C)C(O)C(O)C7O)C(O)C6O)CC(O)C5(C)C4CCC23C)C1` (centres undefined), in the test with CRL-7250, the compound was called inactive. Also, in the test on HEK293, the max response is -0.932%.
Consider `CCc1cc(CN2CC(C(=O)O)C2)sc1-c1noc(-c2ccc(Oc3ccccc3)cc2)n1`, for which the max response in the test on CRL-7250 was -28.8%; with HEK293, -73%.
Regarding `COCC1OC(OC(C)(C)C2CCC3(C)C=C(C4CCC5C4(C)CC(O)C4OC(C(C)(C)OC6OC(CO)C(O)C(O)C6NC(C)=O)CCC45C)CCC3O2)C(NC(C)=O)C(O)C1O` (centres undefined), the max response in the test with CRL-7250 is 2.51%; in the test on HEK293, -5.83%.
The matching figures for `CC(C)CC1NC(=O)C(C)NC(=O)C(CC(C)C)OC(=O)CCCNC1=O` (centres undefined): -2.1% and -5.55%.
Take `Cc1ccc(S(=O)(=O)Cc2nc(-c3ccc(C(=O)NCc4cccnc4)cc3)oc2C)cc1`: the figures for the Potency in the test with CRL-7250 and with HEK293 were 65.1 nM (active) and 6.5 nM (active), respectively.
In the case of `Cc1cc(C)c(CNC(=O)c2cc(-c3ccc(CN4CCOCC4)cc3)cc3c2cnn3C2CCCC2)c(=O)[nH]1`, the max response in the test with CRL-7250 is 1.71%. Further, in the test on HEK293, the Potency is 14800 nM (active).
Regarding `COc1ccc(/C=C/C(=O)O[C@H]2[C@H](O[C@H]3[C@@H]4C=CO[C@@H](O[C@@H]5O[C@H](CO)[C@@H](O)[C@H](O)[C@H]5O)[C@@H]4[C@@]4(CO)O[C@@H]34)O[C@@H](C)[C@H](O)[C@H]2OC(C)=O)cc1`, the max response in the test with CRL-7250 was 3.12%; with HEK293 it was -1.88%.
With `CC/C=C\C/C=C\C/C=C\CCCCCCCC(=O)OCC(O)COC1OC(CO)C(O)C(O)C1O` (centres undefined), the max response was -2.54% with CRL-7250 and -1.09% with HEK293.
For `O=C1NC(=O)C(c2cn3c4c(cccc24)CCC3)C1c1c[nH]c2ccccc12` (centres undefined), the Potency is 5800 nM (active) in the test on CRL-7250 and 1030 nM (active) in the test on HEK293.
Consider `CCCCc1nc2cc(/C=C/C(=O)NO)ccc2n1CCN(CC)CC`, for which the Potency with CRL-7250 is 5800 nM (active); in the test with HEK293, 1840 nM (active).
Take `CC(=O)O[C@@H]1[C@@H](O)[C@H](C)O[C@@H](O[C@H]2[C@@H]3C=CO[C@@H](O[C@@H]4O[C@H](CO)[C@@H](O)[C@H](O)[C@H]4O)[C@@H]3[C@@]3(CO)O[C@@H]23)[C@@H]1OC(=O)/C=C/c1ccccc1`: the max response in the test on CRL-7250 was -1.26%; with HEK293, 2%.
As to `COC(=O)CC1CC(c2ccc(O)cc2)=NO1` (centres undefined), the max response in the test on CRL-7250 was -3.02%; in the test on HEK293, 0.726%.
On to `CC(C)C(CO)Nc1nc(Nc2ccc(C(=O)O)c(Cl)c2)c2ncn(C(C)C)c2n1` (centres undefined), for which, in the test on CRL-7250, the outcome was inactive. For the same compound, the max response with HEK293 was -4.16%.
Turning to `COc1ccc(CC2C(=O)NC(C)C(=O)N(C)C3Cc4ccc(cc4)Oc4cc(ccc4OC4OC(CO)C(O)C(O)C4O)CC(C(=O)NC(C)C(=O)NC(C)C(=O)N2C)N(C)C3=O)cc1` (centres undefined), the Potency in the test with CRL-7250 was 87.3 nM (active); with HEK293, 55.1 nM (active).
